Test results published in PubChem BioAssay AID1578 (Sanford-Burnham Center for Chemical Genomics, 2009).
In all, about 290,000 compounds went through this assay and about 3,000 (1%) were called active. Many of the other results were omitted from the sample, so actives are more common in it than they were. A number with no mark means an inactive call. Cut-off read from the data, not from the text of the source: active = inhibition mostly above about 36% (no sharp cut-off); inactive = mostly below about 34%.

Assay: inhibition of NOD1-driven NF-kB reporter – cell-based, luminescence, uHTS, primary screen (AID 1578);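 note: HEK-293T reporter cells stimulated with the NOD1 agonist gamma-tri-DAP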
Conditions: NOD1-driven NF-kB luciferase reporter cells, at 4 µM, hits give high values
Work on `O=C(CSc1c(F)c(F)cc(F)c1F)Nc1ccc(C2SCCS2)cc1` yielded an inhibition of -7.2%. Work on `CC(CN1C(C)CCCC1C)OC(=O)c1ccc(Cl)cc1Cl` (stereo unspecified) yielded an inhibition of -14.9%. For `N#CC1=C(S)N(c2ccccc2)C(c2ccco2)NC1=O` (stereo unspecified), the inhibition was 68.4% (active). Work on `O=c1cc(COc2ccc(Cl)c(Cl)c2)nc2sccn12` yielded an inhibition of -5.4%. With `CCOc1cccc(NC(=O)C2CC(=O)N(C)C(=Nc3cccc(F)c3)S2)c1` (stereo unspecified) the inhibition was 73.6% (active). Compound `Cc1ccc(NC(=O)C2CC(=O)n3ncnc3N2)cc1C` (stereo unspecified) has an inhibition of -33.1%. `CCCOc1ccc2cc(-c3ccccn3)c(=O)oc2c1` gave an inhibition of 41.1%. For `Cc1ccc2ncnc(Nc3cccc([N+](=O)[O-])c3)c2c1`, the inhibition was 13.8%. In the case of `C=CCn1c(COc2ccc(Cl)cc2)nnc1SCC(=O)N/N=C/c1ccccc1`, the inhibition is reported as 1.1%. `CCOC(=O)N1CCN(C(=O)c2ccc(Cn3c(=S)[nH]c4cc(C(=O)OC)ccc4c3=O)cc2)CC1` showed an inhibition of -11%. In the case of `COc1ccc(CNS(=O)(=O)c2ccc(OC)cc2)cc1`, the inhibition is reported as -1.2%. Compound `COC(=O)Cc1[nH]n(-c2nc3ccccc3s2)c(=O)c1C(C)=O` has an inhibition of -16.2%. For `CC1CCCCN1CCNC(=O)c1ccc2c(c1)N(Cc1ccccc1F)C(=O)c1ccccc1S2=O` (stereo unspecified), the inhibition was -12.3%. With `CCOc1cc(/C=C(/NC(C)=O)C(=O)O)cc(Cl)c1OCc1cccc(Br)c1` the inhibition was -9.8%. In the case of `CC12CCC(=O)N1C(C(=O)Nc1nnc(SCc3ccccc3F)s1)CS2` (stereo unspecified), the inhibition is reported as -32.1%. With `COc1nc(OC)nc(Oc2ccc(Cl)cc2[N+](=O)[O-])n1` the inhibition was 0.6%. `O=C(NCCNC(=O)c1ccccc1F)c1ccccn1` showed an inhibition of -8.2%. For `CN(c1ccccc1)S(=O)(=O)c1ccc(Cl)c(C(=O)Nc2ccc(N3CCOCC3)cc2)c1`, the inhibition was -13%. Work on `Nc1nnnn1/N=C/C=C/c1ccccc1` yielded an inhibition of 10.1%. For `CC(C)c1nc2sc3c(NCc4ccco4)ncnc3c2c2c1COC(C)(C)C2`, the inhibition was 64% (active). Compound `CCOc1ccc(/C(O)=C2/C(=O)C(=O)N(c3ncccn3)C2c2ccc(C)cc2)cc1` (stereo unspecified) has an inhibition of -0.8%. `N#Cc1ccc(Oc2ccc(-c3nc4ccccc4nc3-c3ccccc3)cc2)cc1C#N` showed an inhibition of 3.3%. Compound `CN(C)N(C)C(=O)C(O)(c1ccccc1)c1ccccc1` has an inhibition of -18.6%. For `COc1cccc(/C=N/N2CCN(C3c4ccccc4-c4ccccc43)CC2)c1O`, the inhibition was -6.4%. For `COc1ccc(C(=O)C(OC(=O)CNC(=O)c2ccco2)c2ccccc2)cc1` (stereo unspecified), the inhibition was -7.7%. For `COc1ccc(C(=O)N/C(=C\c2cccc([N+](=O)[O-])c2)C(=O)Nc2cccc(C(=O)O)c2)cc1`, the inhibition was -30.8%. For `O=C(NC1CCN(S(=O)(=O)c2cccc(F)c2)CC1)c1ccc(F)cc1`, the inhibition was -9.7%. With `CCC(C)(C)c1ccc(OCCCC[n+]2ccccc2)c(C(C)(C)CC)c1` the inhibition was 11.8%. Work on `Cc1ccc(S(=O)(=O)/N=C(/c2ccccc2)N2CCOCC2)cc1` yielded an inhibition of 7.1%. Compound `Cc1cccc2cc3c(N)c(C(=O)N4CCOCC4)sc3nc12` has an inhibition of -5%. In the case of `CCC(CC)=N/N=C/c1c(O)n(CC)c2cc(C3=NNC(=O)CC3)ccc12`, the inhibition is reported as 60.5% (active). `Cc1ccc(-c2cn3nc(C)c(C)nc3n2)cc1` showed an inhibition of 46.8%. In the case of `CCCc1n[nH]c2c1C(=O)C(C(=O)OC)C(C)(C)C2` (stereo unspecified), the inhibition is reported as 11.5%. With `COc1cccc(-c2nc(-c3ccccn3)no2)c1` the inhibition was 65% (active). For `C=CCOc1ccc2ccccc2c1/C=N/O`, the inhibition was -6.7%. Work on `O=C(NCc1cccnc1)/C(=C/c1ccc(-c2cccc(C(F)(F)F)c2)o1)NC(=O)c1ccccc1` yielded an inhibition of 11.9%. With `Cc1ccc(N(C(=O)Cn2nnc(-c3ccc(C)o3)n2)C(C(=O)NC2CCCC2)c2ccncc2)cc1` (stereo unspecified) the inhibition was -8.9%. With `C=CCN=C1NN=C(c2cc(C)n(CCOC)c2C)CS1` the inhibition was 88.5% (active). In the case of `O=C(OCC(=O)N1CCc2ccccc21)c1c2c(nc3ccccc13)CCCCC2`, the inhibition is reported as 4.9%. `CC(=O)Nc1ccc(NC(=O)c2nc(S(=O)(=O)Cc3ccccc3)ncc2Cl)cc1` gave an inhibition of 11.7%. `COC(=O)c1cccc(NC(=O)CCSc2ccc(Cl)cc2)c1C` gave an inhibition of -10.1%. Compound `C=CCC(c1ccccc1F)N(CCN1CCOCC1)C(=O)Nc1cccc(Cl)c1` (stereo unspecified) has an inhibition of 7.7%. Compound `COC(=O)c1ccc(NC(=O)NCCCl)cc1` has an inhibition of -34.1%. `Cc1cc(=O)oc2cc(NC(=O)c3ccccc3OC(F)F)ccc12` showed an inhibition of -62.7%. `NC(=O)c1ccc(-c2ncc(-c3ccccc3)o2)cc1` showed an inhibition of 14.6%. In the case of `CC1=CC(=C2C(=O)c3ccccc3C2=O)C=C(C)N1C`, the inhibition is reported as -1.3%. In the case of `CC(c1ccco1)N(C(=O)C12CC3CC(CC(C)(C3)C1)C2)c1ccccn1` (stereo unspecified), the inhibition is reported as 31.7% (active). With `COc1ccccc1CN1CC(C(=O)N(C)CCCn2nc(C)cc2C)CCC1=O` (stereo unspecified) the inhibition was -33.8%. With `Cc1nc2sc(C(N)=O)c(N)c2c(C)c1CC(=O)c1ccccc1` the inhibition was 84.2% (active). Compound `O=C(Cc1ccc(Br)c2ccccc12)N/N=C/c1ccccn1` has an inhibition of 7.4%. In the case of `COc1ccc(OCc2cccc(C(=O)O)c2)cc1`, the inhibition is reported as 102% (active). For `O=C(CSc1nc(-c2ccncc2)nn1CC(=O)N1CCCCC1)NC1CCCC1`, the inhibition was -4%. `CC(C)(C)NC(=O)N1CCCN(c2ccc(C(F)(F)F)cn2)CC1` gave an inhibition of -7.3%. Compound `CC(=O)Nc1ccc(NC(=O)CCOc2cc(C)ccc2C)cc1` has an inhibition of 46.4%. For `O=C1CC(c2ccccc2)=NN1c1nc(-c2ccccc2)cs1`, the inhibition was 65.7% (active). `O=C(Sc1nnc(-c2ccccc2)o1)N1c2ccccc2Sc2ccccc21` gave an inhibition of -37.4%. In the case of `Cc1ccc(C2=NN(C(=O)CCC(=O)O)C(c3cccs3)C2)cc1` (stereo unspecified), the inhibition is reported as -4.3%. In the case of `COc1ccc(NC(=O)c2ccccc2NC(=O)NC2CCCCC2)cc1`, the inhibition is reported as -14.5%. For `O=C(COc1ccc(Cl)cc1Cl)Nc1ccccc1NS(=O)(=O)c1cccs1`, the inhibition was 38.6%. For `Cc1ccsc1/C=C/c1ccc2cccc(O)c2n1`, the inhibition was 63.2% (active). Work on `Cc1nn(-c2ccccc2)nc1C(=O)NNC(=O)c1ccc(C(F)(F)F)cc1` yielded an inhibition of -5.6%. Work on `c1ccc(-c2noc(-c3ccc4ccccc4c3)n2)nc1` yielded an inhibition of 77.3%. In the case of `COc1ccc(/C=C2\N=C(SC)N(c3ccccc3OC)C2=O)cc1`, the inhibition is reported as 53.5% (active). Compound `CCOC(=O)C(CC)Sc1nnc2n1C(C)(C)Cc1ccccc1-2` (stereo unspecified) has an inhibition of -5.8%. For `COc1ccc(CCn2ccc(O)c(Cc3c(F)cccc3Cl)c2=O)cc1OC`, the inhibition was 55.5% (active). `Cc1ccnc(NC(=O)c2cc(-n3cnnc3)ccc2Cl)c1` showed an inhibition of -27%.
